Experiments:
Assay type in all cases: functional
Plasmodium falciparum [1] = experiment: GSK_TCMDC: Inhibition of Plasmodium falciparum 3D7 in whole red blood cells, using parasite LDH activity as an index of growth. Test compounds present at 2uM
Plasmodium falciparum [2] = experiment: GSK_TCMDC: Inhibition of Plasmodium falciparum Dd2 in whole red blood cells, using parasite LDH activity as an index of growth. Test compounds present at 2uM
HepG2 = experiment: GSK_TCMDC: Percent inhibition of human HepG2 cell line. Test compounds present at 10uM.

Row | Structure (SMILES) | Inhibition (Plasmodium falciparum [1]) [%] | Inhibition (Plasmodium falciparum [2]) [%] | Inhibition (HepG2) [%]
1 | COc1cccc(-c2ccc3c(-c4ccc(F)cc4)cnc(N)c3c2)c1.O=CO | 100 | 70 | 27
2 | CCCN(CCC)C(=O)c1cc(C(=O)N[C@@H](Cc2ccccc2)[C@H](O)CNC2CC2)cc(N2CCCCS2(=O)=O)c1 | 100 | 98 | 0
3 | CN1CCN(CCNc2c3ccccc3nc3c2ccc2ccccc23)CC1.Cl | 100 | 66 | 76
4 | Clc1ccccc1CNc1noc(-c2sccc2Br)n1 | 97 | 93 | 0
5 | N#Cc1ccc(N(CCOc2ccc(Cl)c(F)c2)Cc2ccccc2C(F)(F)F)cc1C(F)(F)F | 100 | 43 | 17
6 | COc1cc(C=NNc2cc(C)nc3c(OC)cccc23)cc(OC)c1OC | 94 | 49 | 2
7 | COc1ccccc1Cc1nc2ccccc2nc1SCC(=O)Nc1cccc(C(F)(F)F)c1 | 97 | 91 | 8
8 | CCc1cn(C)c2c(N3CCCC3=O)cc(C(=O)N[C@@H](Cc3ccccc3)[C@H](O)CNC(C)(C)c3cccc(C(F)(F)F)c3)cc12 | 97 | 97 | 22
9 | O=C(O)C(F)(F)F.O=C1OC(c2ccccc2)(c2ccccn2)CN1C1CCN(Cc2cccn2-c2ccc(Cl)cc2)CC1 (stereo not given) | 99 | 98 | 21
10 | CCOC(=O)c1nc(-c2cc(Cl)nc(Cl)c2)[nH]c1NC(=S)NCc1ccc(NS(C)(=O)=O)cc1 | 100 | 98 | 0
